SMILES strings stand for the structures.

This note sets out measurements from ChEMBL document CHEMBL3988442, “University of Dundee, Small-Polar-MMV Screening Library” (2021).

The target in assay [1] is T1, Aspartate--tRNA(Asp/Asn) ligase (Mycobacterium tuberculosis (strain ATCC 25618 / H37Rv)) (UniProt P9WFW3). Also: in the data most compounds retested in dose-response had high values.
T1 sequence (whole entry): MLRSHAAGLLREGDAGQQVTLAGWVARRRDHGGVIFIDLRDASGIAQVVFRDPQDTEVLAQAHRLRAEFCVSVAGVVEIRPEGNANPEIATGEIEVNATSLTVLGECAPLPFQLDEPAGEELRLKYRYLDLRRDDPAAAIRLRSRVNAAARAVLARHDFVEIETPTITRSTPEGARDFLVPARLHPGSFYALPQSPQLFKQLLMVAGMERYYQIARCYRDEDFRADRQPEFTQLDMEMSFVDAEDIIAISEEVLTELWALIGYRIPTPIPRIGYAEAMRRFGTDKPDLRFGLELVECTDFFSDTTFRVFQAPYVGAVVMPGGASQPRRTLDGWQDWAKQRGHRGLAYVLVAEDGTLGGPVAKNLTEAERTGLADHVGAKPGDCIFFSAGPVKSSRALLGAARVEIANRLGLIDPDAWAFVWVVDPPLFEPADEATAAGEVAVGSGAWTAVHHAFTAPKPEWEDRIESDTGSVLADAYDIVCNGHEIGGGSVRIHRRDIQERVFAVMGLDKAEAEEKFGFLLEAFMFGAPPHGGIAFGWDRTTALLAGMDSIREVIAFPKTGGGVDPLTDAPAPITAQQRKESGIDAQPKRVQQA
Put plainly: Assay for Asp RNA synthetase-1 from Mycobacterium tuberculosis. It counts as functional. Set-up: scale not given: direction of the effect not stated beside the values. As to conditions: 30 µM.

The target in assay [2] is Shiga toxin 2 (Escherichia coli O157:H7) (UniProt P09385+P09386). Put plainly: E. coli 0.157:H7 Shiga Toxin SOP - stx2 screening assay. It counts as functional. Set-up: scale not given: direction of the effect not stated beside the values. As to conditions: 30 µM.

For `CCC(C)[C@H](NC(=O)c1cc(Br)ccc1-n1cnnn1)C(=O)OC` (stereo partly specified), the Percent Effect was -2% in assay [1] and -22.1% in assay [2].
Regarding `COc1ccc(C2=C(C)C(N3CCc4ccccc43)=NS2(=O)=O)cc1`, the Percent Effect in assay [1] was -2.38%; in assay [2], -24.6%.
For `COC(=O)c1ccc(N2CCN(CCN3CCOCC3)C(C)C2)cc1` (stereo unspecified), the figures for the Percent Effect in assay [1] and in assay [2] were -8.26% and 32.4%, respectively.
Turning to `Cc1csc(N2CCCN(C(=O)C(C(C)C)n3cncn3)CC2)n1` (stereo unspecified), the Percent Effect is -2.24% in assay [1] and 15.4% in assay [2].
The corresponding values for `CC(C)N1CCCC(CCCc2ccccn2)(C(=O)O)C1` (stereo unspecified) are 1.98% and 9.97%.
Turning to `Cc1nn(C)c(C)c1C1CCCN1Cc1nc(C)c2ccccc2n1` (stereo unspecified), the results for the Percent Effect in assay [1] and in assay [2] were 0.742% and 10.8%, respectively.
For `CCn1ncc2c1CCCC2NCc1cc(Cl)c(OC)c(OC)c1` (stereo unspecified), in that order: -2.06% and 1.68%.
For `Cc1nc(C)n(CC2CN(CCc3ccncc3)CCO2)n1` (stereo unspecified), in that order: 1.98% and -14.2%.
The corresponding values for `CC(O)CN1CCN(C(=O)c2cc3ccccc3[nH]c2=O)CC1` (stereo unspecified) are -2.04% and 2.32%.
On to `N#Cc1ccnc(N2CCN(CC(O)c3cccc(F)c3)CC2)c1` (stereo unspecified), for which the Percent Effect in assay [1] was 1.79%; in assay [2] it was 5.66%.
The corresponding values for `Cn1ncc2c(N3CCN(C(N)=O)CC3)nc(C3CCCC3)nc21` are 1.25% and -24.2%.
As to `CCn1nccc1CNC(=O)C1CCCC1`, the Percent Effect was 11.4% in assay [1] and -65.5% in assay [2].
As to `Cc1ccc(C)n1-c1ccc(C(=O)NCCNc2ncccn2)cc1`, the Percent Effect was determined as 5.76% in assay [1] and 7.86% in assay [2].
For `COc1c(CNC2CCCc3ccccc32)c(C(C)C)nn1C` (stereo unspecified), the results for the Percent Effect in assay [1] and in assay [2] were -0.233% and -10.1%, respectively.
For `O=S(=O)(Cc1ccccc1)NCC1CCN(c2cnccn2)CC1`, in that order: 2.52% and 11.3%.
As for `Cc1c(C)n(Cc2ccccn2)c2nc3c(c(N)c12)CCCC3`, the Percent Effect in assay [1] is -2.53%; in assay [2], -3.33%.
For `Cc1cc(C)n(CC2CN(CCOc3cccc(C#N)c3)CCO2)n1` (stereo unspecified), in that order: 4.21% and 33%.
For the compound `COCCO[C@@H]1CCN(C(=O)c2ccc(C)o2)[C@@H]1Cc1cnn(C)c1`, the Percent Effect in assay [1] turned out to be 2.6%; in assay [2], 2.85%.
